As usually defined, the inhibition is the relative decrease from the control value, in per cent.

The target in test [1] is Fibroblast growth factor receptor 4 (Homo sapiens) (UniProt P22455). The note with it: at 1 µM.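 Also: reported figure is the averaged percent inhibition of FGFR4, from the GSK PKIS kinase screening panel.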
In test [2] the target is Tyrosine-protein kinase Fgr (Homo sapiens) (UniProt P09769). Particulars: at 0.1 µM.
For test [3] the target is unchanged. Particulars: at 1 µM.
Test [4] has as its target Vascular endothelial growth factor receptor 1 (Homo sapiens) (UniProt P17948). The note with it: at 0.1 µM.
The target is the same in test [5]. Particulars: at 1 µM.
For test [6], the target named is Receptor-type tyrosine-protein kinase FLT3 (Homo sapiens) (UniProt P36888). The note with it: at 0.1 µM.
The target is the same in test [7]. Particulars: at 1 µM.
Test [8] concerns T1, Receptor-type tyrosine-protein kinase FLT3 (Homo sapiens), P36888 [D835Y].
T1 sequence (whole entry): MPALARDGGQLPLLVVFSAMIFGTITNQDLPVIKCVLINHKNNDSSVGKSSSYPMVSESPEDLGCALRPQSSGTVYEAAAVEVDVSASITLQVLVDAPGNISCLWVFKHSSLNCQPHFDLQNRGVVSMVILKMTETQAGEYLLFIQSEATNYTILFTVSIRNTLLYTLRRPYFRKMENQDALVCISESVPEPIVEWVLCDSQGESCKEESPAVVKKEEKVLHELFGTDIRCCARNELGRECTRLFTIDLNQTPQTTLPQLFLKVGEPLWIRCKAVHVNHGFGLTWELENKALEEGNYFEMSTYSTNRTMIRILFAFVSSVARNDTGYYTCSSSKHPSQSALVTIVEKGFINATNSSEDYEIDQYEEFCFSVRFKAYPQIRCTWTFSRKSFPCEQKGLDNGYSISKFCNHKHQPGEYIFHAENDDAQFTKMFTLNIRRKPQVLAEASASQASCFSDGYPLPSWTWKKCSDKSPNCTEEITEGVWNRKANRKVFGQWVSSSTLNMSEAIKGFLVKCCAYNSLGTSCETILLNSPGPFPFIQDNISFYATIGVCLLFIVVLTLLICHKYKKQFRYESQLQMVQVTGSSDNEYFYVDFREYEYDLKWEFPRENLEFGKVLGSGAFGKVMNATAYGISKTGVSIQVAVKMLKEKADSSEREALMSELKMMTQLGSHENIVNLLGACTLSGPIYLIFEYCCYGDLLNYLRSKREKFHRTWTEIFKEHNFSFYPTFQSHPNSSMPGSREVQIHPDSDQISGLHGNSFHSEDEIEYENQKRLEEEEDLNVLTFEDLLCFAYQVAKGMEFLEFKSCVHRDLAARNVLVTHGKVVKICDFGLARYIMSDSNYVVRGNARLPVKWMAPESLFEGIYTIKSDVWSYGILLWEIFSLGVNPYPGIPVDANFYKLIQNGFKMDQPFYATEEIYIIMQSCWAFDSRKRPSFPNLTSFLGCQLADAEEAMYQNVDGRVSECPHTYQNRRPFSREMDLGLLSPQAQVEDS
Particulars: at 0.1 µM.

The target of test [9] is Non-receptor tyrosine-protein kinase TYK2 (Homo sapiens) (UniProt P29597). Particulars: at 1 µM.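 Also: values are mean percent inhibition of TYK2 kinase.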
Sequence of Non-receptor tyrosine-protein kinase TYK2 (Homo sapiens) (P29597 whole entry): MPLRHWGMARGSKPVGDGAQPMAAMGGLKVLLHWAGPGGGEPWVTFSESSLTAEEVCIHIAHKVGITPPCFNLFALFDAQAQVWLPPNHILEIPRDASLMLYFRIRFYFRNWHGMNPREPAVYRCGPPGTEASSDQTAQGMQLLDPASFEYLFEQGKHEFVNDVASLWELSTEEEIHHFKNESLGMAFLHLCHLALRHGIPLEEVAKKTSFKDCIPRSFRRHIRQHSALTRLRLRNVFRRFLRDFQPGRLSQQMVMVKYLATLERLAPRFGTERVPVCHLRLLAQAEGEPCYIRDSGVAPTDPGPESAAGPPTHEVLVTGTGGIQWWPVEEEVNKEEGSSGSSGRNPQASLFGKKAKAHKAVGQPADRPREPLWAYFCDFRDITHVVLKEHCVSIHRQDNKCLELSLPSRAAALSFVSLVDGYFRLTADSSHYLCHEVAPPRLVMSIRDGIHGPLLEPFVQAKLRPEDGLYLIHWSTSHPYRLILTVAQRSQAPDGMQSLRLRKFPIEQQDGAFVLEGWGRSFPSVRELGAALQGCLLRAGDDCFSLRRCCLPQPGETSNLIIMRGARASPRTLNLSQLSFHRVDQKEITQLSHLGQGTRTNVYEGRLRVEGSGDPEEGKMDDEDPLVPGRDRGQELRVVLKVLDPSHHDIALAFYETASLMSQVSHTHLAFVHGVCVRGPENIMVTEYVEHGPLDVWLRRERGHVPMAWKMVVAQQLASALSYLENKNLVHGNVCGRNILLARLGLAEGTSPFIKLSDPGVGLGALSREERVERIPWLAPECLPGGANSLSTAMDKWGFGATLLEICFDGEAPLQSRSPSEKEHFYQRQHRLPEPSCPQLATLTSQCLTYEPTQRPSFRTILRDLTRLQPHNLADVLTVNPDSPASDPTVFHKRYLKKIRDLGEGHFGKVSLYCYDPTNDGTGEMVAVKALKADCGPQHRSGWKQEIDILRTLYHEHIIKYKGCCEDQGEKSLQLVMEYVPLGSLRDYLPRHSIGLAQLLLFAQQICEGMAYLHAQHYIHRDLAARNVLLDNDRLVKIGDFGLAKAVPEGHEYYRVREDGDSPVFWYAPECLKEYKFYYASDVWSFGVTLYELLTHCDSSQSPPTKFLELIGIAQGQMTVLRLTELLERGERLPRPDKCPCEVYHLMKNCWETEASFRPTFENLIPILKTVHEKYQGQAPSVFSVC
Test [10] deals with T2, Tyrosine-protein kinase receptor TYRO3 (Homo sapiens) (UniProt Q06418).
T2 sequence (whole entry): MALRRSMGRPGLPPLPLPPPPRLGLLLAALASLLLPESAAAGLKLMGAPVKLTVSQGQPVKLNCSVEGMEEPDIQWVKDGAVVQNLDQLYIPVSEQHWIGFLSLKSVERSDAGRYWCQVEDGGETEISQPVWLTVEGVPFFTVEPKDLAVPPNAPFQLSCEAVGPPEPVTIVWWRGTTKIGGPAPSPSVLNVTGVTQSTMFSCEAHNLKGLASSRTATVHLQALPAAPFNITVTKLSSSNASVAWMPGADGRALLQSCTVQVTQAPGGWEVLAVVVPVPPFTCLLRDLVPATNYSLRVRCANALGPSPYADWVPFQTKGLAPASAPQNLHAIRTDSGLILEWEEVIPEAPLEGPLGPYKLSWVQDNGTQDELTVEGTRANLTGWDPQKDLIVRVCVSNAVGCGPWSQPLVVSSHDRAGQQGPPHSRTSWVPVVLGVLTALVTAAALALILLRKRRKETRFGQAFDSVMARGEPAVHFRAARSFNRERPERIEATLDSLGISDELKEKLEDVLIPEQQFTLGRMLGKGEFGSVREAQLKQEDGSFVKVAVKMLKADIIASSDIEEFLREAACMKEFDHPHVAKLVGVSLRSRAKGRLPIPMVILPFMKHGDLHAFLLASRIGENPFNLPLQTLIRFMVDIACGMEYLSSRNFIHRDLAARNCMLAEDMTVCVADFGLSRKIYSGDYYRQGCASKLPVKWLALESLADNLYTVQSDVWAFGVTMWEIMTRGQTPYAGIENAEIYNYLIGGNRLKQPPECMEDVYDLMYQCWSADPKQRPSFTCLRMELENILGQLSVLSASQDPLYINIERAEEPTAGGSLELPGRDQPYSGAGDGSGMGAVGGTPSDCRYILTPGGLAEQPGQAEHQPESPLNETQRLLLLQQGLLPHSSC
Particulars: at 0.1 µM.

The target of test [11] is T2, Tyrosine-protein kinase receptor TYRO3 (Homo sapiens). The note with it: at 1 µM.
Test [12] concerns the target Tyrosine-protein kinase Yes (Homo sapiens) (UniProt P07947). The note with it: at 0.1 µM.
The target is the same in test [13]. The note with it: at 1 µM.
The target of test [14] is T3, Tyrosine-protein kinase ZAP-70 (Homo sapiens) (UniProt P43403).
T3 sequence (whole entry): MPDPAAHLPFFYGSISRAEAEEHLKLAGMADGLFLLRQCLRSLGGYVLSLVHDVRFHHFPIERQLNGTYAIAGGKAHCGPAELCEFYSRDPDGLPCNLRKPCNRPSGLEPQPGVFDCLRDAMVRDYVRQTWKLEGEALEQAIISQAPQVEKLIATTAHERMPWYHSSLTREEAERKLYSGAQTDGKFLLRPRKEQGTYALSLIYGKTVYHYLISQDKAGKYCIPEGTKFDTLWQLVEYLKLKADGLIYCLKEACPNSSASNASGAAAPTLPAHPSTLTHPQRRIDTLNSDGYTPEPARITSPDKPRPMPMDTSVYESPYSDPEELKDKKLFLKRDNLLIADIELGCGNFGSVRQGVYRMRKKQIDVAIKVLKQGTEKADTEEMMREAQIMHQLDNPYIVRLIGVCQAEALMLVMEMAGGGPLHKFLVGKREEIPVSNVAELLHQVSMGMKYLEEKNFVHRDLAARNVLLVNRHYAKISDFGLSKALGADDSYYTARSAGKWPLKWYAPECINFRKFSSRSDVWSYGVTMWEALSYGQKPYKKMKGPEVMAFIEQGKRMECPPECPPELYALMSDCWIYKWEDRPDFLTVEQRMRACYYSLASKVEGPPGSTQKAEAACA
The note with it: at 0.1 µM.

Test [15] addresses T3, Tyrosine-protein kinase ZAP-70 (Homo sapiens). Particulars: at 1 µM.
For test [16], the target named is Serine/threonine-protein kinase B-raf (Homo sapiens) (UniProt P15056). The note with it: at 0.1 µM.
Sequence of Serine/threonine-protein kinase B-raf (Homo sapiens) (P15056 whole entry): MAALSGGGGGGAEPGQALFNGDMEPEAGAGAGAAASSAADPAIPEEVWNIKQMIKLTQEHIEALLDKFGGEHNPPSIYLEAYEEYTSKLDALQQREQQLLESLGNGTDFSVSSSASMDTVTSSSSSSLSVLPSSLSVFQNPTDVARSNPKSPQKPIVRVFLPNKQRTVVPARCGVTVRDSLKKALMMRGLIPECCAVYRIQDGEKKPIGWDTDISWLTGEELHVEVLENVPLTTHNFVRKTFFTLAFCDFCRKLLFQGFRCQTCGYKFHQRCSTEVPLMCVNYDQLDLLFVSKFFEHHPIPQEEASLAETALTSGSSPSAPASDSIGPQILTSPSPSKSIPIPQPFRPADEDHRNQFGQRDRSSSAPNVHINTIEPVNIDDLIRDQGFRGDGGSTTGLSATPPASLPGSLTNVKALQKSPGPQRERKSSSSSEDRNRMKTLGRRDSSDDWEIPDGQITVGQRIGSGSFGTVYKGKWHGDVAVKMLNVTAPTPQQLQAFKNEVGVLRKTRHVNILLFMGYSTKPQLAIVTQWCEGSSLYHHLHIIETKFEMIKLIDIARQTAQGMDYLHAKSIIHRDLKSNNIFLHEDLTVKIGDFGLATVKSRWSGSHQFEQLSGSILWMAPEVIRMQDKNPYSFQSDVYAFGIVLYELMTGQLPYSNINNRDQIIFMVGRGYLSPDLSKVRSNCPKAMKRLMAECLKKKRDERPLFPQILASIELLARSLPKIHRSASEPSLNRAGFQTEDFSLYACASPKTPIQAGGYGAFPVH
For test [17] the target is unchanged. The note with it: at 1 µM.
Test [18] relates to Serine/threonine-protein kinase B-raf (Homo sapiens), P15056 [V600E]. Particulars: at 0.1 µM.
Sequence of Serine/threonine-protein kinase B-raf (Homo sapiens), P15056 [V600E] (P15056 whole entry V600E): as the sequence (P15056 whole entry) above, with V600E counted along it
Test [19] has the same test system. Particulars: at 1 µM.
For test [20], the target named is RAF proto-oncogene serine/threonine-protein kinase (Homo sapiens) (UniProt P04049). The note with it: at 0.1 µM.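 Also: values are mean CRAF kinase inhibition from profiling of the GSK Published Kinase Inhibitor Set.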
Sequence of RAF proto-oncogene serine/threonine-protein kinase (Homo sapiens) (P04049 whole entry): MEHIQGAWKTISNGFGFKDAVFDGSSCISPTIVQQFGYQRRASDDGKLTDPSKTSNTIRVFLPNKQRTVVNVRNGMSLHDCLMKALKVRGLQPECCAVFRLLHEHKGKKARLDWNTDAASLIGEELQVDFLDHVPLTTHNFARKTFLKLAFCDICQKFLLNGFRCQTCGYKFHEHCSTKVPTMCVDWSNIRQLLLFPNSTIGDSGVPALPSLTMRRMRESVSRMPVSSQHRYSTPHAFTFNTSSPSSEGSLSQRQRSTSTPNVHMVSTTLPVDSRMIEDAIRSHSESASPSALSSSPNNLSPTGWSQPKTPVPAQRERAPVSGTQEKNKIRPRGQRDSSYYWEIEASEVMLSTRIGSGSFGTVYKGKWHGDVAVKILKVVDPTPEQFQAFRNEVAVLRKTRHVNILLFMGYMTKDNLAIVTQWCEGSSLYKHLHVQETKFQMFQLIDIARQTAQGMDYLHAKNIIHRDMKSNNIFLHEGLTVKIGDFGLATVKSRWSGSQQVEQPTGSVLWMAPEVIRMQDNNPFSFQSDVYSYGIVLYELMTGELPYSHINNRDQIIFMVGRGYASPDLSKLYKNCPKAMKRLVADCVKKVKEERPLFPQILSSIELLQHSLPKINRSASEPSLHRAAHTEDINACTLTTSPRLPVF

SMILES strings stand for the structures.

Sequence of Tyrosine-protein kinase Fgr (Homo sapiens) (P09769 2-529 limits assumed): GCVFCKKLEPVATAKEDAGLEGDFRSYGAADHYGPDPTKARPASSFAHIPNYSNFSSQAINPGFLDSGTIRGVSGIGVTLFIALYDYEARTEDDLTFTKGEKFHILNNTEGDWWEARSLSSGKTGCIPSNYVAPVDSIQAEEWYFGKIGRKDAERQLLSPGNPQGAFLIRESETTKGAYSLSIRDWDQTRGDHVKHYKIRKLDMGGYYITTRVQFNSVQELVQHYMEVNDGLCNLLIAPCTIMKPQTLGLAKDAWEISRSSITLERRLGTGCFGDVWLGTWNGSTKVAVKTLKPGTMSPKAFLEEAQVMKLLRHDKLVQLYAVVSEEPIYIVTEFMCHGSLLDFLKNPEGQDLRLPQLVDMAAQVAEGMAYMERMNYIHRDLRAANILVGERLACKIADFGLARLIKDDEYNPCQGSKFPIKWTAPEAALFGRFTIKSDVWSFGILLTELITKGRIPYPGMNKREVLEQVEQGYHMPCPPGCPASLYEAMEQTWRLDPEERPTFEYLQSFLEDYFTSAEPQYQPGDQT
Sequence of Tyrosine-protein kinase Yes (Homo sapiens) (P07947 2-543 limits assumed): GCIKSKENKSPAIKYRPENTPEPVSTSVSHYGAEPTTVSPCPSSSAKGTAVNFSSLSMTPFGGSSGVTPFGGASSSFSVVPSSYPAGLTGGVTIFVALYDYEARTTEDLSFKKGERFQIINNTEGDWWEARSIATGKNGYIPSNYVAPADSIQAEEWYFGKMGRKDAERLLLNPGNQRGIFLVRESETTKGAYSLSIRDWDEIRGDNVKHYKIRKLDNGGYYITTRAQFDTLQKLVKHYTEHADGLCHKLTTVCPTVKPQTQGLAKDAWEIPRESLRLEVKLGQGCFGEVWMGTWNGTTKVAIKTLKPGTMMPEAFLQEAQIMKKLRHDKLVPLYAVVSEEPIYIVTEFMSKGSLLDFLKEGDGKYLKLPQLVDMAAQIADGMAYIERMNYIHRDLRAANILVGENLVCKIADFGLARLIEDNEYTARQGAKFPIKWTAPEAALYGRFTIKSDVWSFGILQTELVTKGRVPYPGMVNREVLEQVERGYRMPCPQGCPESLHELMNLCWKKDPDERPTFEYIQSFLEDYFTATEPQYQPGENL
Sequence of Fibroblast growth factor receptor 4 (Homo sapiens) (P22455 22-802 limits assumed): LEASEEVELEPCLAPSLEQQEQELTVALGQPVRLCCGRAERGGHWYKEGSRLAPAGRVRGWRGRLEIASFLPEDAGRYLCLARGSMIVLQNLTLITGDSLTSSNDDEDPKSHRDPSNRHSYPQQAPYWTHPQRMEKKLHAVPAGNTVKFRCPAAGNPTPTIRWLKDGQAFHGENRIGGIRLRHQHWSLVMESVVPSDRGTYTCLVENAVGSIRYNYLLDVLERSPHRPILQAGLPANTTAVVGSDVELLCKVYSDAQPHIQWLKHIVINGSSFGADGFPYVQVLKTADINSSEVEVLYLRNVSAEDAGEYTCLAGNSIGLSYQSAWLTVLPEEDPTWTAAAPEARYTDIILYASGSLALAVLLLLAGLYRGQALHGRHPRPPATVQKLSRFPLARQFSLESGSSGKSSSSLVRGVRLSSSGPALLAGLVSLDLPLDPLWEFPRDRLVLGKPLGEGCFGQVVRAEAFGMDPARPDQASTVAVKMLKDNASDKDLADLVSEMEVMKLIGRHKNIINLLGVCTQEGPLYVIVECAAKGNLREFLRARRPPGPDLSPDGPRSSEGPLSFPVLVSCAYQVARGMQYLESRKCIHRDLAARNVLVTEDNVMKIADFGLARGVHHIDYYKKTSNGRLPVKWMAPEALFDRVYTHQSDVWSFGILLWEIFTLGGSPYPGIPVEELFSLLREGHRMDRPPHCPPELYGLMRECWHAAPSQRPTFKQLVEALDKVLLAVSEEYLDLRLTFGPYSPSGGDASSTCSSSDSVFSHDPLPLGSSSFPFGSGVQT

In the case of `COc1cc(Nc2ncc3c(C)nc(-c4cccc(Oc5ccccc5)c4)n3n2)cc(OC)c1OC`, the inhibition in test [1] was found to be 1.97%; in [2], 0.02%; in test [3], 4.22%; in [4] it was 0.68%; in test [5], 2.1%; in [6], 3.86%. Further, the inhibition is 28.5% in test [7]; 3.72% in test [8]; -3.18% in [9]; 2% in test [10]; 5.32% in test [11]; -0.14% in [12]. In addition, the inhibition is 7.34% in [13]; 1.87% in test [14]; -1.81% in test [15]; 3.08% in test [16]; 12.2% in [17]; 2.54% in test [18]. Besides, the figures for the inhibition in test [19] and in test [20] were 11.4% and 2.2%, respectively.

`CCc1nccc2c1nc(-c1nonc1N)n2CC`: the inhibition in [1] is 1.32%; in test [2], -0.77%; in test [3], 3.85%; in test [4], -0.82%; in test [5] it was 1.6%; in [6], -0.04%. The inhibition in test [7] is 0.33%; in test [8], -2.37%; in [9], -2.82%; in test [10], -0.74%; in test [11], -0.82%; in test [12], 0.39%. Further, the inhibition in [13] is 1.95%; in [14] it was 1.4%; in test [15], 0.96%; in test [16], -0.39%; in [17], 1.49%; in test [18], 0.46%. For the same compound, the results for the inhibition in [19] and in test [20] were 1.01% and -4.45%, respectively.

With `C#Cc1cccc(Nc2ncnc3ccc(OCCCCNCCS(C)(=O)=O)cc23)c1`, the inhibition was -1.61% in test [1]; 10.5% in test [2]; 15.5% in test [3]; 2.51% in test [4]; 4.95% in [5]; 1.29% in test [6]. Besides, the inhibition in [7] is 2.94%; in test [8] it was 3.91%; in test [9], -1.47%; in [10] it was 2.65%; in test [11] it was 8.46%; in test [12], 4.13%. For the same compound, the inhibition in [13] was 12.3%; in [14] it was -1.39%; in test [15], -2.29%; in [16], 8.08%; in test [17] it was 6.4%; in test [18] it was 8.35%. In addition, the inhibition in test [19] is 5.48%; in test [20], -5.79%.

`COc1ccc2cc(-c3c(-c4ccncc4)nc(-c4ccc(S(C)(=O)=O)cc4C)n3C)ccc2c1`: the inhibition worked out at 2.96% in [1]; 3.77% in test [2]; 4.62% in [3]; 0.91% in test [4]; 2.09% in test [5]; 1.65% in [6]. For the same compound, the inhibition in [7] was 1%; in test [8] it was -1.54%; in test [9] it was -1.13%; in [10], 2.19%; in test [11] it was 5.53%; in [12] it was 3.64%. Besides, the inhibition was 20.9% in test [13]; -0.34% in test [14]; 0.82% in test [15]; 6.36% in test [16]; 6.36% in [17]; 6.6% in test [18]. Also, the inhibition came out at 5.85% in test [19] and 5.5% in test [20].

Consider `Nc1nccc(-c2c(-c3ccc(F)cc3)ncn2C2CCC(O)CC2)n1` (stereo not given), for which the inhibition came to 0.55% in test [1]; 1.87% in test [2]; 16.5% in test [3]; 0.09% in [4]; 1.16% in [5]; 1.8% in [6]. Moreover, the inhibition in test [7] is -0.14%; in test [8], 3.94%; in test [9], 0.09%; in test [10] it was 0.62%; in test [11], 2.9%; in [12] it was 5.1%. Besides, the inhibition in test [13] is 40%; in [14], -8.32%; in test [15], 1.54%; in test [16] it was -2.22%; in test [17] it was -1.06%; in test [18], -3.35%. For the same compound, the inhibition in [19] is -2.66%; in test [20], -4.81%.

Regarding `O=C(Nc1n[nH]c2cc(-c3ccccc3)ccc12)C1CC1`, the inhibition in [1] was 0.83%; in test [2] it was 1.51%; in test [3] it was 12.8%; in test [4], 3.64%; in [5] it was 2.3%; in test [6], 0.48%. Moreover, the inhibition in test [7] is 2.82%; in test [8] it was -3.75%; in test [9], -4.78%; in test [10], 3.71%; in test [11], 16.1%; in [12] it was 1.86%. Further, the inhibition stood at 5.44% in test [13]; 4.16% in test [14]; 1.7% in test [15]; 7.16% in test [16]; 6.29% in [17]; 6.47% in [18]. For the same compound, the inhibition is 6.53% in [19] and -0.71% in test [20].

Values taken from ChEMBL document CHEMBL1961873, “Compounds: GSK PKIS; Assays: Nanosyn kinase panel” (2012).
